Data: PMC4336329 (PLoS ONE, 2015)
Out of some 310,000 compounds screened, about 14,000 (4.5%) showed an effect of 50% or more. Effects have a minus sign here. The full list was thinned out, with strong results kept by preference.

Biological target: human ether-à-go-go-related gene (hERG) potassium channel (human, UniProt Q12809)
Assay: primary screen, population patch clamp on CHO cells stably expressing hERG; higher = less effect of the substance
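Also: peak tail current of the secondary pulse compared with the same well before compound.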

Sequence of human ether-à-go-go-related gene (hERG) potassium channel (Q12809 whole entry, looked up): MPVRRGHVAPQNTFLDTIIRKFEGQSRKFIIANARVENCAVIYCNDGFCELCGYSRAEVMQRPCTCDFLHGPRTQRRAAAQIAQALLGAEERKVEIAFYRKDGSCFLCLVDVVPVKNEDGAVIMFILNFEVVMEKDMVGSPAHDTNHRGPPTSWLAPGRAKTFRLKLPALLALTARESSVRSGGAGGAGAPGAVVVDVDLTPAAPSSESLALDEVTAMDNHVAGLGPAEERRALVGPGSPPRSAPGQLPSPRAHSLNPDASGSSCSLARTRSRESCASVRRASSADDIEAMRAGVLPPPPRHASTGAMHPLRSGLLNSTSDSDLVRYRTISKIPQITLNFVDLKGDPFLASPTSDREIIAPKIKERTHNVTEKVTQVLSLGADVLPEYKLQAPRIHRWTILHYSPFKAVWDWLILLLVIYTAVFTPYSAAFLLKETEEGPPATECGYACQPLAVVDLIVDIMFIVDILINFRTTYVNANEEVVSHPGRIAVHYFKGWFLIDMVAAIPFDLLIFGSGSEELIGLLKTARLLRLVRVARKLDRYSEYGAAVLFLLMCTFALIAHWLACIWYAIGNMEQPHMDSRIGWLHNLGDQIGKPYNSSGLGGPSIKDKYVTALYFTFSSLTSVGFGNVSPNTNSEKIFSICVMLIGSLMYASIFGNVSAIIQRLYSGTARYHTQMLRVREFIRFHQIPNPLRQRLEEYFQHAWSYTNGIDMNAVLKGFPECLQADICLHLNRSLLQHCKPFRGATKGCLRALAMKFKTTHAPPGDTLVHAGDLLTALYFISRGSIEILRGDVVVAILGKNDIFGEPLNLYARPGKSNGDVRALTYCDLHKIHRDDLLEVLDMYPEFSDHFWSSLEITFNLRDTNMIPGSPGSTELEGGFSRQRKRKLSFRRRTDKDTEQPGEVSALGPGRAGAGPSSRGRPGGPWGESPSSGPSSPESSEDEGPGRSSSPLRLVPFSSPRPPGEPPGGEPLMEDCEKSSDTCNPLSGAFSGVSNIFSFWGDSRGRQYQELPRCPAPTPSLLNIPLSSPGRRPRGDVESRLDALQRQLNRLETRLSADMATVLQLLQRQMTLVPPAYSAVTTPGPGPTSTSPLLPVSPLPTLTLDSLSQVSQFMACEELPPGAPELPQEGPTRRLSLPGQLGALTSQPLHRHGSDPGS

| SMILES | hERG current change (%, negative = inhibition) at 10uM |
| --- | --- |
| Clc1nc(NCc2ccco2)nc(N2CCCCC2)n1 | 33.5% |
| O=C(COC(=O)CNC(=O)c1ccc(Br)o1)Nc1ccccc1OC(F)F | -51.6% |
| COc1ccc(-c2[nH]nc3c2C(c2ccccc2OC(=O)N2CCOCC2)C(C#N)=C(N)O3)cc1 (stereo not drawn) | 4.69% |
| CCCCCCCSc1cc(OC)c(CCN(C)C)cc1OC.O=C(O)/C=C\C(=O)O | -64.3% |
| O=C(C1CC1)N(Cc1ccco1)c1nc(-c2ccccc2)cs1 | -8.62% |
| CN(CC(=O)Nc1ccccc1C(F)(F)F)C(=O)CC1OC(=O)c2ccccc21 (stereo not drawn) | 9.27% |
| COc1ccc(NC(=O)CN2CCN(c3ccccc3)CC2)cc1 | 1.85% |
| O=C(c1ccccn1)N(Cc1ccco1)C1(C(=O)NC2CCCC2)CCCCC1 | -5.62% |
| O=C(NC(=S)Nc1cc(S(=O)(=O)N2CCOCC2)ccc1N1CCOCC1)c1ccco1 | -39.4% |
| O=S(=O)(c1cccs1)N1CCN(CC(O)COC2CCCc3ccccc32)CC1 (stereo not drawn) | -25.1% |
| COC(=O)Cc1cc(=O)n(-c2nc3ccccc3[nH]2)[nH]1 | -23.3% |
| CCCn1c2ccccc2c2cnn(CC(=O)N3CCOCC3)c(=O)c21 | -13.7% |
| CCOC(=O)C1CCN(Cc2ccc(C(=O)OC)cc2)CC1 | -14.6% |
| CCOc1ccc(/C=N/NC(=O)c2ccc(F)cc2)cc1CN1CC2CC(C1)c1cccc(=O)n1C2 (stereo not drawn) | -53.3% |
| CCCN1C(=O)c2ccccc2NC1c1ccc(Cl)c(Cl)c1 (stereo not drawn) | 6.85% |
| CCN(CC)S(=O)(=O)c1cccc(-c2n[nH]c(=S)n2CC(C)C)c1 | 6.22% |
| CC(=O)Nc1ccc(NC(=O)/C=C/c2ccc3c(c2)OCO3)cc1 | 13% |
| Cc1ccc(-c2nc(CS(=O)CC(=O)NCCCN3CCN(Cc4ccccc4)CC3)c(C)o2)cc1 (stereo not drawn) | -38.2% |
| CCOc1ccc(S(=O)(=O)N(CC)CC)cc1NC(=O)c1ccc(N2CCCC2=O)cc1 | 18.2% |
| CCOC(=O)C1CCN(CCC(=O)Nc2ccccc2)CC1 | -19.7% |

| SMILES | hERG current change (%, negative = inhibition) at 10uM |
| --- | --- |
| Cn1cc(S(=O)(=O)N2CCCC2)cc1C(=O)NCCc1ccccc1 | -2.66% |
| Cc1cc2nnc(SCC(=O)Nc3cccc(S(=O)(=O)N4CCOCC4)c3)n2c2ccccc12 | -14.4% |
| O=C(Nc1ccc(CN2CCOCC2)cc1)c1ccc(Br)cc1 | 3.54% |
| O=C(COC(=O)c1cc([N+](=O)[O-])ccc1N1CCOCC1)NC1CCCCC1 | -30.7% |
| CC1Cc2ccccc2N1C(=O)COC(=O)c1ccc(Br)o1 (stereo not drawn) | 8.05% |
| Cc1cccc(CN2C(=O)/C(=C\c3ccc(C(=O)NCCCN4CCN(C)CC4)cc3)Oc3ccccc32)c1 | -4.13% |
| COc1ccc(C)cc1NC(=O)NC1CCN(Cc2ccccc2)CC1 | -31.4% |
| CCN1C2=NCCCN2c2ccccc21.Cl | 1.64% |
| Cc1nonc1C1CCCN1Cc1cn[nH]c1-c1ccc2c(c1)OCO2 (stereo not drawn) | -25.6% |
| CN1CCN(S(=O)(=O)c2ccc(=O)[nH]c2)CC1 | 7.85% |
| Cn1c(=O)c2nc(NCc3ccccc3)cnc2n(C)c1=O | -1.44% |
| CC(C)(C)NCC(O)COc1cccc2[nH]c(=O)[nH]c12.Cl (stereo not drawn) | 7.11% |
| COc1cc(CN2CCCC(C(=O)c3ccc4c5c(cccc35)CC4)C2)cc(OC)c1O (stereo not drawn) | -53% |
| CN1c2ccccc2Oc2nnc(N3CCN(Cc4ccccc4)CC3)cc21 | -78% |
| O=C(CCCOc1ccc(Cl)cc1)Nc1nncs1 | -28.9% |
| CCn1c(SCC(=O)Nc2nc(-c3ccc(C)cc3)cs2)nnc1-c1ccccc1 | -1.44% |
| COc1ccc(Nc2nc(N)nc(CSc3nccn3C)n2)cc1 | 4.64% |
| CCC(C)NS(=O)(=O)c1ccc(OCC(=O)Nc2ccc(F)cc2F)cc1 (stereo not drawn) | -2.06% |
| COc1ccc(NC(=S)NC(C)C(c2ccccc2)N2CCOCC2)cc1 (stereo not drawn) | 7.52% |
| C/C=C(\C)C(=O)NCCN1C2=NC[C@@H](C)N2C[C@@H]1Cc1ccc(OC)cc1 | 0.0958% |

| SMILES | hERG current change (%, negative = inhibition) at 10uM |
| --- | --- |
| Cc1nc2c3cc(F)ccc3n(CCN3CCCCC3)c2s1.Cl | -69.9% |
| CC1CCCC(C)N1C(=O)COC(=O)C1CCN(S(=O)(=O)c2c(Cl)cccc2Cl)CC1 (stereo not drawn) | -30.1% |
| CC(C)(C)c1ccc(C(=O)NCc2cccnc2)cc1 | -2.42% |
| O=[N+]([O-])c1ccc(C[n+]2c(-c3ccccc3)cc(-c3ccccc3)cc2-c2ccccc2)cc1.[O-][Cl+3]([O-])([O-])[O-] | -25.8% |
| CC1=C(C(N)=O)C(c2ccccc2F)n2nc(CCCO)nc2N1 (stereo not drawn) | 20.3% |
| C=C(C)c1cccc(C(C)(C)NC(=O)Nc2ccc(OC)cc2)c1 | 8.48% |
| Cc1ccc(S(=O)(=O)N(CC(=O)Nc2cccnc2)c2cccc(Br)c2)cc1 | -11.5% |
| N#Cc1cc(-c2ccccc2)nc(N2CCNCC2)n1 | -11.3% |
| Brc1cccc(OCCN2CCOCC2)c1.O=C(O)C(=O)O | 19% |
| CCN1C(=O)c2ccccc2Sc2ccc(C(=O)NCCCN(CC(C)C)CC(C)C)cc21 | -64.3% |
| CCCCCCCCCCOC(=O)Cn1c(COc2cccc(OC)c2)[n+](C)c2ccccc21.[Cl-] | -76.7% |
| Cc1[nH]c2c(Cl)cccc2c(=O)c1CN1CCCC1 | -10.6% |
| Fc1cccc(CNCCc2c[nH]c3ccccc23)c1.O=C(O)C(=O)O | -7.63% |
| CC(=O)Nc1ccc(NC(=O)C(C)Sc2n[nH]c(=O)n2Cc2ccccc2)cc1 (stereo not drawn) | 16% |
| CSc1ccccc1OCc1cc(C(=O)N(C)C(C)c2nc(C)cs2)no1 (stereo not drawn) | -63.6% |
| O=C(CSc1nc(=O)n(CCCN2CCOCC2)c2c1CCC2)Nc1ccc(F)cc1F | -41.8% |
| CCOC(=O)Cn1c2c(c(-c3ccccc3OC)cc1=O)CCCC2 | 2.38% |
| CCN1CCN(c2ccc(S(=O)(=O)N3CCOCC3)cc2NC(=O)/C=C/c2ccc([N+](=O)[O-])cc2)CC1 | -71.8% |
| Cn1c(=O)[nH]c(=O)c2c1nc(N1CCN(Cc3ccccc3)CC1)n2CCCc1ccccc1 | -31.9% |
| O=C(N/N=C/c1cccnc1)c1cccc(Br)c1 | 10.4% |
